Measurements published in PubChem BioAssay AID1159580 (chemical genetic matrix, 2015).
About 2,000 (36%) of roughly 5,500 compounds were called active. Roughly 18% stayed inconclusive and do not appear here. Rule as the data show it: active = normalized growth mostly below about 0.91 (no sharp cut-off); inconclusive = no clear call, values can overlap the other calls; inactive = mostly above about 0.92. The list shows a part of the results.

Experiment: chemical genetic growth profiling, strain panel (AID 1159580);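 also: tested at 20 µM; growth read once vehicle control cultures reached saturation at 30 °C; 1 = growth at the plate median or of vehicle wells; lower values mean less growth of the strain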
Conditions: growth OD

Measured: normalized growth

CC(C)(C)OC(=O)N1CCC(C(N)=O)CC1
inactive: S. cerevisiae deletion strains, locus YAL013W, strain DEP1, stronger effect = lower value 0.997 | S. cerevisiae deletion strains, locus YBR229C, strain ROT2, stronger effect = lower value 1.01 | S. cerevisiae deletion strains, locus YCL061C, strain MRC1, stronger effect = lower value 1.02 | S. cerevisiae deletion strains, locus YDL101C, strain DUN1, stronger effect = lower value 1.01 | S. cerevisiae deletion strains, locus YDR150W, strain NUM1, stronger effect = lower value 1.01 | S. cerevisiae deletion strains, locus YEL061C, strain CIN8, stronger effect = lower value 1.01 | S. cerevisiae deletion strains, locus YGR078C, strain PAC10, stronger effect = lower value 1.01 | S. cerevisiae deletion strains, locus YHR030C, strain SLT2, stronger effect = lower value 1.08 | S. cerevisiae deletion strains, locus YHR087W, strain rtc3, stronger effect = lower value 1.01 | S. cerevisiae deletion strains, locus YJR043C, strain POL32, stronger effect = lower value 1.01 | S. cerevisiae deletion strains, locus YJR075W, strain HOC1, stronger effect = lower value 1.01 | S. cerevisiae deletion strains, locus YLR039C, strain RIC1, stronger effect = lower value 1.04 | S. cerevisiae deletion strains, locus YLR058C, strain SHM2 (second series), stronger effect = lower value 1.01 | S. cerevisiae deletion strains, locus YLR085C, strain ARP6, stronger effect = lower value 1.02 | S. cerevisiae deletion strains, locus YLR262C, strain YPT6, stronger effect = lower value 1.07 | S. cerevisiae deletion strains, locus YML094W, strain GIM5, stronger effect = lower value 1.03 | S. cerevisiae deletion strains, locus YMR219W, strain ESC1, stronger effect = lower value 1.01 | S. cerevisiae deletion strains, locus YMR263W, strain SAP30, stronger effect = lower value 1.02 | S. cerevisiae deletion strains, locus YMR307W, strain GAS1, stronger effect = lower value 1.04 | S. cerevisiae deletion strains, locus YNL153C, strain GIM3, stronger effect = lower value 1.01 | S. cerevisiae deletion strains, locus YNL298W, strain CLA4 (second series), stronger effect = lower value 1.03 | S. cerevisiae deletion strains, locus YNL322C, strain KRE1, stronger effect = lower value 1.02 | S. cerevisiae deletion strains, locus YNR030W, strain Alg12, stronger effect = lower value 1.03 | S. cerevisiae deletion strains, locus YPL055C, strain LGE1, stronger effect = lower value 1.01 | S. cerevisiae deletion strains, locus YPL241C, strain CIN2, stronger effect = lower value 1.03 | S. cerevisiae deletion strains, locus YPR135W, strain CTF4, stronger effect = lower value 0.974 | S. cerevisiae strains, strain wild type, stronger effect = lower value 1.02
